The source of these data is PubChem BioAssay AID736 (The Scripps Research Institute Molecular Screening Center, 2007).

The campaign covered roughly 97,000 compounds. About 210 (0.22%) were called active. This excerpt belongs to a sample that is enriched for actives. Unmarked numbers belong to inactive results. No stated cut-off is given here; in the data, active means inhibition above about 45%; inactive means the rest.

In this experiment the target is Sphingosine 1-phosphate receptor 2 (Homo sapiens) (UniProt O95136). In words: blockers of S1P2 receptor signalling – cell-based, primary screen (AID 736).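 Further: CRE beta-lactamase reporter cells expressing human S1P2 stimulated with S1P; 0% = agonist at EC80 alone and 100% = agonist plus reference antagonist.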 Conditions: cell-based S1P2 antagonist assay, at 5 µM, hits give high values.
Sequence of Sphingosine 1-phosphate receptor 2 (Homo sapiens) (O95136 whole entry, looked up): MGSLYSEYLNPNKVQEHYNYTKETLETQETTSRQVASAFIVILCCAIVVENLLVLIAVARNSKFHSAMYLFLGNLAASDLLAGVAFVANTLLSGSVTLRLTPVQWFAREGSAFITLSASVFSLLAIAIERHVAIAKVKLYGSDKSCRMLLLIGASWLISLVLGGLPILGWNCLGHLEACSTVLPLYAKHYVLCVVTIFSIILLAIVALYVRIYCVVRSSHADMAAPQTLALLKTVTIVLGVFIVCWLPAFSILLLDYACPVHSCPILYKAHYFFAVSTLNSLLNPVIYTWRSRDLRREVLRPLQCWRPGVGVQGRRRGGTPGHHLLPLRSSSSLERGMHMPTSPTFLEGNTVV
Take `O=C(Nc1nccs1)c1cc(S(=O)(=O)N2CCOCC2)c(Cl)cc1Cl`: the inhibition is 0.95%.

Consider `Cc1nn(-c2ccccc2)c(Cl)c1C(=O)Nc1ccccc1`, for which the inhibition is -0.13%.

Consider `O=C(CCS(=O)(=O)c1cccc2nsnc12)N1CCN(c2ccccc2F)CC1`, for which the inhibition is 11.1%.

On to `COc1ccc(NC(=O)/C(Cl)=C(/Cl)S(=O)Cc2ccc(C)cc2)cn1` (stereo unspecified), for which the inhibition is 98.7% (active).

For the molecule `COC(=O)/C(NC(C)=O)=C(\C)c1ccc(Cl)cc1`, the inhibition is -17.7%.

Regarding `Cc1nc2ccccc2cc1OCc1ccc(F)cc1`, the inhibition is 56.8% (active).

Turning to `CC1(C)C2CCC13CS(=O)(=O)NC3C2` (stereo unspecified), the inhibition was 2.66%.

With `Cn1nc(C(F)(F)F)c2cc(NC(=O)OCC(C)(C)C)sc21`, the inhibition is -6.24%.

Regarding `COc1ccc(Br)cc1CN1CCN(C(=O)c2cccc(OC)c2OC)CC1`, the inhibition was -12.2%.

In the case of `CCN(CC)S(=O)(=O)c1ccc(N2CCOCC2)c(C(=O)O)c1`, the inhibition is 0.01%.

With `CC(=O)NS(=O)(=O)c1ccc(NC(=S)NC(=O)C(C)(C)C)cc1`, the inhibition was 1.69%.

As to `Cc1cc(O)cc(O)c1C(=O)Cc1cnn(-c2ccccc2)c1`, the inhibition is -8.95%.

As for `CCCCOC(=O)Cn1c(=O)n(CC(=O)OCCCC)c2cc(C)ccc21`, the inhibition was -1.39%.

Consider `CC(C)C(NC(=O)c1ccc(Cl)cc1)C(=O)O` (stereo unspecified), for which the inhibition was 18.8%.

For `O=C(Nc1cccc(-c2nc3ncccc3o2)c1)c1ccco1`, the inhibition is -19.4%.

For `CCCCc1nnc(NC(=O)CS(=O)(=O)Cc2ccccc2)s1`, the inhibition was 11.7%.

As for `CCc1ccccc1NC(=O)/C(=C/c1ccccc1)c1ccccc1`, the inhibition is 9.77%.

On to `CC(C)CC(=O)N1CCC(O)(CS(=O)(=O)Cc2ccccc2)CC1`, for which the inhibition was 5.12%.

As to `Cc1ccc(/C=N/NC(=O)C2=NNC(c3ccccc3)(c3ccccc3)C2)c(O)c1`, the inhibition is -25.5%.

In the case of `Cc1ccc(-c2ccnc3nc(Sc4ncc(C(F)(F)F)cc4Cl)nn23)cc1`, the inhibition is -3.44%.

With `CC(C)CC[n+]1ccn(C2=C([O-])c3ccccc3C(=O)/C2=N\S(=O)(=O)c2ccccc2)c1`, the inhibition is 18.2%.

Take `COc1ccc(N2CCN(Cc3ccc(Br)s3)CC2)cc1`: the inhibition is -19.3%.

With `O=C(NCCN1CCN(Cc2ccccc2)CC1)c1cc2c(=O)[nH]c3ccccc3c2s1`, the inhibition was -27.2%.

Turning to `COc1ccc(C(F)(F)F)cc1N/C=C\c1nnnn1-c1ccc(C)cc1`, the inhibition is -17.3%.

Consider `O=C(Nc1ccc2oc(-c3ccc4ccccc4c3)nc2c1)c1cccs1`, for which the inhibition is 7.93%.

As for `O=C(O)C1CCN(C(=O)OCc2ccccc2)CC1`, the inhibition was 9.58%.

As to `O=C(CSCc1c(Cl)cccc1Cl)NN1C(=O)c2ccccc2C1=O`, the inhibition was 7.21%.

`Cc1nn(Cc2ccc(F)cc2)c(C)c1NC(=O)c1noc2c1CCc1ccccc1-2`: the inhibition was 2.56%.

Regarding `O=C(Cc1c(O)c2ccccc2[nH]c1=O)NCc1ccccc1`, the inhibition is 2.46%.

In the case of `CN(C)c1ccc(NC(=S)N(CCc2ccccc2)C2CC(=O)N(c3c(Cl)cccc3Cl)C2=O)cc1` (stereo unspecified), the inhibition is 14.5%.

For `CCn1c(SCc2ccc(C)cc2)nnc1-c1nn(-c2ccccc2)ccc1=O`, the inhibition is 7.22%.

Consider `COc1ccccc1NC(=O)/C=C/C(N)=O`, for which the inhibition is -12.8%.

As to `COc1ccc(Cc2nnc(SC)[nH]c2=O)cc1`, the inhibition was -19.6%.

For the molecule `Cc1csc(OCC(=O)Nc2ccc(C)c(C)c2)n1`, the inhibition was 6.53%.

As to `O=C(Cc1ccc(-n2c(=O)c3sccc3n(Cc3ccc(F)cc3)c2=O)cc1)NCc1ccco1`, the inhibition is 14.3%.

Turning to `O=C(O)c1cccnc1NC1CCCC1`, the inhibition was -6.46%.

In the case of `COC(=O)c1cccc(-n2[nH]nnc2=S)c1`, the inhibition was 15.5%.

Regarding `O=C(COc1ccc(Cl)cc1)NCCSc1ccccc1`, the inhibition was -5.9%.

For `O=C(/C=C/c1ccc(Cl)cc1Cl)c1cccnc1`, the inhibition is -15.8%.

As for `Cc1cc([N+](=O)[O-])c(N2CCC[C@@H]2C(=O)O)c([N+](=O)[O-])c1`, the inhibition was 16.9%.

In the case of `Cc1ccc(-n2nc3cc(C)c(NC(=O)c4cccnc4)cc3n2)cc1`, the inhibition is 3.29%.

As to `O=C1C(Cl)=C(N2CCOCC2)C(=O)N1c1ccccc1`, the inhibition is 11.4%.

Consider `Cc1cc(C)c([N+](=O)[O-])cc1-c1ccc(/C=N/NC(=O)c2nonc2N)o1`, for which the inhibition is -20.8%.

As for `CC(C)(C)c1ccc(C(=O)CSc2ncn[nH]2)cc1`, the inhibition is 19.4%.

Take `COc1cc(N2CCCC2)c(OC)cc1/C=C(/C#N)c1cccc(Br)c1`: the inhibition is -9.11%.

For the molecule `CC(C)OCCCNc1ncnc2c1[nH]c1ccc(F)cc12`, the inhibition was 65.9% (active).

Take `C=CCN(C(=O)Nc1ccc2oc(C)nc2c1)c1ccccc1`: the inhibition is 3.19%.

For the molecule `c1ccc(CC2CCN(c3nc4ccccc4n4cnnc34)CC2)cc1`, the inhibition was -5.6%.

`COC(=O)C(NC(=O)c1ccc(OC)cc1)(Nc1ncc(S(=O)(=O)c2ccc([N+](=O)[O-])cc2)s1)C(F)(F)F` (stereo unspecified): the inhibition is 19.9%.

Consider `Cc1ccc(C(=O)/C=C/c2c(C)nn(-c3ccccc3)c2Cl)cc1`, for which the inhibition was -1.65%.

Consider `O=C(NCCCN1CCCCC1)c1ccc2c(c1)NC(=O)C(N1CCOCC1)S2` (stereo unspecified), for which the inhibition is 14.6%.

Take `O=C(Nc1cccc2ncccc12)c1ccc(-c2ccc(Cl)cc2Cl)o1`: the inhibition was 20.4%.

On to `COc1ccc(OC)c(NC(=O)c2cnn(-c3ccccc3Cl)c2NC(=O)c2ccco2)c1`, for which the inhibition is -6.97%.

For the molecule `Cc1nnsc1S(=O)(=O)Cc1ccccc1Cl`, the inhibition is 6.79%.

As for `Cc1ccc(OCc2nnc(NC(=O)OCC(C)C)s2)cc1`, the inhibition is -11.9%.

With `O=C1c2ccccc2C(=O)N1CCC(c1ccccc1)c1ccco1` (stereo unspecified), the inhibition was 11.1%.

With `CC(=O)N1CCCc2cc(S(=O)(=O)CCC(=O)N3CCN(c4ccccc4)CC3)ccc21`, the inhibition was 0.06%.

For `FC(F)(F)c1cccc(NC(=S)Nc2cccc(Cl)c2)c1`, the inhibition is -0.66%.

Take `Cc1ccc(O/C=C2\OC(=O)c3ccccc32)cc1`: the inhibition is -18.2%.

Regarding `O=C(CCCN1C(=O)c2cccc3cccc(c23)C1=O)N1CCN(Cc2ccc3c(c2)OCO3)CC1`, the inhibition was 13.4%.

For the molecule `N=c1c2c(-c3ccccc3)c(-c3ccccc3)oc2ncn1Cc1ccco1`, the inhibition is 2.42%.

On to `O=C(NCC1CCCO1)c1ccc2ccccc2n1` (stereo unspecified), for which the inhibition was -13.9%.

For the molecule `O=C(CSc1ncn[nH]1)Nc1ccnc2ccccc12`, the inhibition is 2.49%.

With `CC(C)N(c1ccccc1)c1ncnc(NCCC(=O)O)c1[N+](=O)[O-]`, the inhibition is 15.5%.

For the molecule `Cc1ccc(S(=O)(=O)NCCSC(C)(C)C)cc1`, the inhibition was -2.88%.

Consider `CCN(CC)S(=O)(=O)c1cc([N+](=O)[O-])ccc1NNC(=O)Nc1ccccc1`, for which the inhibition is -2.47%.

Consider `CCOc1c(Br)cc(/C=C2\C(=O)N(CCC#N)N=C2C)cc1OC`, for which the inhibition is -33.3%.

As for `COc1cc(/C=C(/NC(=O)c2ccccc2)C(=O)Nc2cccc(O)c2)c([N+](=O)[O-])cc1OC`, the inhibition is -3.81%.

Take `CC1=C/C(=N\OS(=O)(=O)c2ccccc2)C=CC1=O`: the inhibition was 82.9% (active).

In the case of `Cc1onc(-c2ccccc2Cl)c1C(=O)OCC(=O)c1ccccc1`, the inhibition was -10%.

For `O=C(Nc1nccs1)C1CCN(S(=O)(=O)c2ccc(Cl)c(C(F)(F)F)c2)CC1`, the inhibition is 13.1%.

With `Cc1ccc(CN(N=Nc2nonc2N)c2nonc2N)c(C)c1`, the inhibition was -6.92%.

In the case of `O=C(Nc1ccc2ccccc2c1)Nc1ccc2snnc2c1`, the inhibition is -5.16%.

For the molecule `O=C(Nc1ccn(Cc2ccccc2F)n1)c1ccc(COc2ccc(Cl)cc2Cl)o1`, the inhibition was 6.95%.

As for `O=C(Nc1cccc2ccccc12)c1onc2c1CCCC2`, the inhibition is -13%.

Regarding `Cc1ccc(-c2nc(C)sc2CC(=O)O)cc1`, the inhibition is 10.8%.

Turning to `CCOc1cc(-c2cc(-c3ccc(OC)cc3)nc(N)c2C#N)ccc1O`, the inhibition is -25.8%.

As to `Cc1cccc(NC(=O)Cn2cc(C(=O)c3ccco3)c3ccccc32)c1`, the inhibition was 16.7%.

Turning to `CC(N)C12CC3CC(CC(O)(C3)C1)C2` (stereo unspecified), the inhibition was -17.7%.

Regarding `Cc1ccc(N2CCN(/N=C/c3cccs3)CC2)cc1`, the inhibition is 22.6%.

For `CCc1ccc(C2C(C#N)=C(N)Oc3n[nH]c(CC(=O)OC)c32)cc1` (stereo unspecified), the inhibition is -30.6%.

In the case of `CCCNC(=S)N1CCC(NC(=O)C23CC4CC(CC(C4)C2)C3)CC1`, the inhibition is 22.7%.

As to `COc1cccc(N2CCN(C3CC(=O)N(c4ccc(Cl)cc4)C3=O)CC2)c1` (stereo unspecified), the inhibition is -1.94%.

Take `Cc1[nH]n(-c2ccc(Cl)cc2)c(=O)c1/C=N/n1c(C)nc2ccccc2c1=O`: the inhibition is 2.28%.

Take `CC(=O)c1ccc2c(c1)c1ccccc1n2CC(C)C`: the inhibition was -13.4%.

For the molecule `Cc1ccc(S(=O)(=O)c2ccc(Oc3ccccc3)cc2)cc1`, the inhibition is -7.17%.

Turning to `CC(NC(=O)C1CCC(CNc2c(N3CCOCC3)c(=O)c2=O)CC1)c1ccccc1` (stereo unspecified), the inhibition is 4.51%.

As to `CCOC(=O)c1cc2ccccc2nc1C`, the inhibition is -7.13%.

Consider `Cc1cc(C=O)c(C)n1-c1ccc(NC2CCCCC2)c([N+](=O)[O-])c1`, for which the inhibition is 4.51%.

For the molecule `COc1ccc(-n2c(C)csc2=S)cc1`, the inhibition was -2.06%.

Take `C=CCO/N=C(\C)c1c(O)c(C)c(-c2ccccc2)n(-c2ccccc2)c1=O`: the inhibition was 1.26%.

As to `O=C(NC(Nc1nc2ccc([N+](=O)[O-])cc2s1)(C(F)(F)F)C(F)(F)F)c1ccccc1`, the inhibition was 97.3% (active).

In the case of `Fc1ccc2[nH]c3c(N4CCN(Cc5ccc6c(c5)OCO6)CC4)ncnc3c2c1`, the inhibition was 80.7% (active).

Consider `O=c1c2ccccc2c(-c2ccc(F)cc2)nn1-c1ccc(C(F)(F)F)cc1`, for which the inhibition was 8.3%.

With `COCCn1c(C)cc(C2=NNC(=Nc3ccc(F)cc3)SC2)c1C`, the inhibition was 8.96%.

As for `Cc1nnc(SCc2nc3ccccc3nc2C)s1`, the inhibition is -20.9%.
